The structures appear in SMILES notation. Inconclusive results are not listed. Activity calls are given as the source filed them. Rule for the calls: active = hit-call score of the fitted dose curve at least 0.9, where 1 is the maximum; inconclusive = response in the unintended direction; inactive = score below 0.9.

A word on the AC50: it is the concentration giving half of the maximal activity seen.

Read-out in this assay: glucuronosyltransferase (UGT1A1), UGT1A1 (gene 54658)
As to the kind of experiment: CLD_UGT1A1_24hr: CellzDirect (CLD) Gene Expression Assay for glucuronosyltransferase (UGT1A1) at 24 hours (AID 2283696). Here is the method:
CLD_24hr is a cell-based, multiplexed-readout assay that uses hepatocyte, a human liver primary cell, with measurements taken at 24 hours after chemical dosing in a 96-well plate.CLD_UGT1A1_24hr is one of 16 assay component(s) measured or calculated from the CLD_24hr assay. It is designed to make measurements of mRNA induction, a form of inducible reporter, as detected with chemiluminescence signals by Quantitative Nuclease Protection Assay (qNPA) technology.Data from the assay component CLD_UGT1A1_24hr was analyzed at the endpoint, CLD_UGT1A1_24hr, in the positive analysis fitting direction relative to DMSO as the negative control and baseline of activity. Using a type of inducible reporter, gain-of-signal activity can be used to understand changes in the reporter gene as they relate to the gene UGT1A1. Furthermore, this assay endpoint can be referred to as a primary readout. To generalize the intended target to other relatable targets, this assay endpoint is annotated to the transferase intended target family, where subfamily is glucuronosyltransferase.
Human hepatocyte cultures were treated daily for two consecutive days with fresh dosing solutions containing appropriate concentrations of the 320 ToxCast chemicals (chemical identities were blinded to CellzDirect and other ToxCast collaborators), vehicle control (0.2% DMSO), and positive control inducers as summarized in Table 1. Due to the large number of treatment groups and chemicals examined, the ToxCast chemicals were divided into two groups (spanning two independent cultures of hepatocytes from separate donor preparations (Hu778: ToxCast plates 1 and 2; Hu776: ToxCast plates 3 and 4). Each preparation of human hepatocyte cultures was treated with respective vehicle control, medium only control, set of six positive controls/reference chemicals for the five hepatic receptor pathways, and a subset of eight of the ToxCast chemicals (indoxacarb, pyrithiobac-sodium, norflurazon, cyhalofop-butyl, methomyl, thiram, acetochlor, and propiconazole). These replicate data, coupled with internal replicates designed within the blinded ToxCast chemical library, provided additional data to evaluate interindividual differences between hepatocyte preparations and their potential impact on chemical profiles.Cell morphology and integrity were evaluated using phase-contrast microscopy as an indicator of hepatocyte cell health (Tyson & Green, 1987). Cultures for each treatment group (i.e., media, vehicle [0.2% DMSO], positive control inducers [multiple concentrations], and the ToxCast chemicals [multiple concentrations]) were observed and cell morphology was assessed relative to vehicle control cultures at each harvest time point (0, 6, 24, or 48 h). […] Images were evaluated at the conclusion of the study to assess changes in cell integrity and account for the effects of chemical exposure on uncharacteristic changes in concentration-dependent gene expression profiles. The results from these determinations of apparent cytotoxicity were annotated (yes/no) alongside the corresponding qNPA data for reference.At the conclusion of each treatment period, hepatocyte cultures (96-well) were washed with 1 volume of HBSS, lysed by addition of 25 ul ArrayPlate lysis buffer (HTG, Tucson, AZ), and 70 ul/well of Denaturation Oil, denatured by incubation at 95C for 10 min, and frozen at approximately -70C until analysis by nuclease protection assay (qNPA) (Roberts et al., 2007). For qNPA analysis, cell lysates were thawed at 50C for approximately 30 min, qNPA probes were added, and samples were incubated at 95C for 10 min to begin the detection process by denaturing the target RNA, dissociating the duplexes and secondary structure hybridization. At the conclusion of the hybridization period, S1 nuclease reagent was added to each sample to digest all nonprotected nucleotides at 50C for 60-90 min. […]
As for `Nc1nc(N)nc(NC2CC2)n1`, the compound was classed as inactive. Consider `C#CCC1=C(C)C(OC(=O)C2C(C=C(C)C)C2(C)C)CC1=O` (stereo not given), for which the call was inactive.

For the compound `CN(C)NC(=O)CCC(=O)O`, the compound was classed as inactive. On the same count and under the same terms, the entry for `CC(=NC#N)N(C)Cc1ccc(Cl)nc1` is “inactive”. On the same count and under the same terms, the entry for `CC(C)[C@H](C(=O)O[C@H](C#N)c1cccc(Oc2ccccc2)c1)c1ccc(Cl)cc1` is “inactive”; for `CCCOc1nn(C(=O)NS(=O)(=O)c2ccccc2C(=O)OC)c(=O)n1C` it is “inactive”; for `CSc1nc(NC(C)C)nc(NC(C)C)n1` it is “inactive”. In the case of `O=c1ccc(=O)[nH][nH]1`, the compound was called inactive. The same measure, in the same setting: the entry for `CCOC(=O)CC(SP(=O)(OC)OC)C(=O)OCC` (stereo not given) is “inactive”; for `CCC(=NOC/C=C/Cl)C1=C(O)CC(C2CCOCC2)CC1=O` (stereo not given) it is “inactive”. Turning to `CON=C(C(=O)OC)c1ccccc1CON=C(C)c1cccc(C(F)(F)F)c1`, the outcome was inactive. The same measure, in the same setting: the same measure for `CCOP(=O)(OCC)Oc1cc(C)nc(C(C)C)n1`: “inactive”; for `CNC(=O)ON=C(C)SC`: “inactive”. Turning to `COP(=O)(NC(C)=O)SC` (stereo not given), the call was inactive. As for `CCOP(=O)(NC(C)C)Oc1ccc(SC)c(C)c1` (stereo not given), the compound was called inactive. Turning to `CCC(CC)Nc1c([N+](=O)[O-])cc(C)c(C)c1[N+](=O)[O-]`, the compound was classed as inactive. On to `CCCSP(=O)(OCC)Oc1ccc(Br)cc1Cl` (stereo not given), for which the AC50 was 20 µM (active). In the case of `CCC(=O)Nc1ccc(Cl)c(Cl)c1`, the compound was called inactive. On to `COP(=O)(OC)OC(Br)C(Cl)(Cl)Br` (stereo not given), for which the call was inactive.

Take `CCOP(=S)(OCC)Oc1ccc2c(C)c(Cl)c(=O)oc2c1`: the AC50 was 1.09 µM (active). On to `CCc1cccc(CC)c1N(COC)C(=O)CCl`, for which the outcome was inactive. Still for that read-out and setting: the same measure for `CCOP(=S)(OCC)OC(Cl)C(Cl)(Cl)Cl` (stereo not given): “inactive”.

For the compound `CCc1cnc(C2=NC(C)(C(C)C)C(=O)N2)c(C(=O)O)c1` (stereo not given), the compound was classed as inactive.

Take `Nc1c(Cl)cc([N+](=O)[O-])cc1Cl`: the call was inactive. Turning to `CC(COc1ccc(Oc2ccccc2)cc1)Oc1ccccn1` (stereo not given), the concentration at half-maximal activity (AC50) is 4.08 µM (active). As to `CC(Oc1cccc(Cl)c1)C(=O)O` (stereo not given), the outcome was inactive. Same read-out and setting: the same measure for `CN(C)C(=O)Nc1cccc(C(F)(F)F)c1`: “inactive”. `COc1cccc(C(=O)NN(C(=O)c2cc(C)cc(C)c2)C(C)(C)C)c1C`: the AC50 was 4.26 µM (active). Take `CCCSP(=O)(OCC)SCCC`: the compound was called inactive.

As to `CCCOCC(=Nc1ccc(Cl)cc1C(F)(F)F)n1ccnc1`, the outcome was inactive.

Consider `COP(=O)(OC)SCn1c(=O)oc2cc(Cl)cnc21`, for which the result was inactive.

For the compound `COc1cc(OC)nc(Sc2cccc(Cl)c2C(=O)O)n1`, the outcome was inactive. On the same count and under the same terms, the entry for `CSC1=N[C@@](C)(c2ccccc2)C(=O)N1Nc1ccccc1` is “inactive”; for `C[N+]1(C)CCCCC1` it is “inactive”. Turning to `CCOP(=S)(OCC)Oc1cc(C)nc(C(C)C)n1`, the concentration at half-maximal activity (AC50) is 1.92 µM (active). Turning to `CCc1cccc(C)c1N(C(=O)CCl)C(C)COC` (stereo not given), the compound was classed as inactive. `FC(F)C(F)(F)OCC(Cn1cncn1)c1ccc(Cl)cc1Cl` (stereo not given): the compound was called inactive. Still for that read-out and setting: the same measure for `CCCCOC(=O)[C@@H](C)Oc1ccc(Oc2ccc(C#N)cc2F)cc1`: “inactive”.

On to `CCOC(=O)COc1cc(-c2nn(C)c(OC(F)F)c2Cl)c(F)cc1Cl`, for which the outcome was inactive.

For `CSc1nnc(C(C)(C)C)c(=O)n1N`, the outcome was inactive.

Source of the values: PubChem BioAssay (EPA / NIEHS).
